Assay outcomes from PubChem BioAssay.
Pf growth 96h = Primary qHTS for delayed death inhibitors of the malarial parasite plastid, 96 hour incubation. P. falciparum luciferase reporter growth, 96 h. Potency, µM (highest dose often 28.7 µM), for the others: top-dose activity change, negative = inhibition, hits mostly inhibitors. 320,000 compounds, 6.9% hits. AID 504834, 2011; further: potency means the concentration at half of the fitted maximal effect; on the % scale 0 is the no-effect control and ±100 the full control effect
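Parasite growth measured via integrated firefly luciferase reporter in P. falciparum. Infected erythrocytes at 2% hematocrit, 0.05% parasitemia final were treated 96 hours at 37 C under 5% CO2, and luminescence was read.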
HCV inhibitor = qHTS Assay for Inhibitors of Hepatitis C Virus (HCV) | Huh7.5.1 HCVcc-Cre infection, luciferase reporter, 44 h | Potency, µM (top dose mostly 41.8 µM), without a hit: at the top dose activity change, negative = inhibition, hits mostly inhibitors | 340,000 compounds, 3.4% hits | AID 651820, 2012; further: potency means the concentration at half of the fitted maximal effect; on the % scale 0 is the no-effect control and ±100 the full control effect
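Cells (1,000/well) were plated 4 h before compound, then infected with HCVcc-Cre virus (~0.5 moi). After 44 h further culture, infection was read as luciferase luminescence following a 15 min substrate incubation at room temperature.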
Pf growth 48h = Primary qHTS for delayed death inhibitors of the malarial parasite plastid, 48 hour incubation; Potency, µM (highest dose often 28.7 µM), without a hit: top-dose activity change, negative = inhibition, actives largely listed as inhibitors; 310,000 compounds, 5.9% hits; P. falciparum luciferase growth in erythrocytes, 48 h; further: potency means the concentration at half of the fitted maximal effect; on the % scale 0 is the no-effect control and ±100 the full control effect
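First compound was added to culture medium, then infected red cells at 0.1% parasitemia and 2% hematocrit (final). After incubation at 37 C under 5% CO2, luciferase detection reagent was dispensed and light output recorded.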
Shiga toxin inh = A qHTS for Small Molecule Inhibitors of Shiga Toxin; Vero cells, Shiga toxin protein synthesis inhibition reporter; inhibition, % at 38.7 µM; 290,000 compounds, 9.2% hits; AID 2315, 2010; in the data active means inhibition mostly above about 28%, no sharp cut-off; inactive means mostly below about 43%; further: 0% is about no effect
AMA1 RON2 block = qHTS for Inhibitors of AMA1-RON; Towards Development of Antimalarial Drug Lead: Primary Screen; Plasmodium falciparum AMA1 (3D7) - RON2 peptide interaction; AlphaScreen AMA1-biotinylated RON2 peptide binding; Potency, µM (top dose mostly 58.2 µM), inactives show at the highest dose activity change, negative = inhibition, hits mostly inhibitors; 360,000 compounds, 0.2% hits;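 further: potency means the concentration at half of the fitted maximal effect; 0% = vehicle wells and -100% = peptide control; nearly all actives have a fitted effect of over 45% in size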
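AMA1 (3D7) with his tag at 25 nM final met compounds first, then biotinylated RON2 peptide at 25 nM; detection used donor plus acceptor beads, 10 µg/mL apiece, read by AlphaScreen after 30 min at room temperature.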
CHX counter = Cycloheximide Counterscreen for Small Molecule Inhibitors of Shiga Toxin; cell reporter, cycloheximide protein synthesis inhibition counterscreen; max response, %; 300,000 compounds, 12% hits; in the data active means max response mostly above about 13%, no sharp cut-off; inactive means mostly below about 14%; further: read at 38.3 µM for the half of the compounds with a filed dose; 0% is about no effect
The depositor's hits bear a star; ? = inconclusive; nt = no result shown; ! = not active in a repeat. Compounds with a hit are over-represented: about 21% of the library has one in this group of screens. Unless noted, the call rests on the fitted dose curve; in most records, active means well fitted curve in the direction sought with a large enough effect; inconclusive means small, poorly fitted or top-dose-only effect, or another doubt; inactive means no such curve, though single readings can be large; an effect the other way counts as inactive or inconclusive.

SMILES | Pf growth 96h | HCV inhibitor | Pf growth 48h | Shiga toxin inh | AMA1 RON2 block | CHX counter
CCOc1ccc(NC(=O)c2cccc3ccccc23)cc1 | ? | ? | 12% | 37 | -2% | 18*
CNC(=O)C1CC(=O)N(Cc2ccc3c(c2)OCO3)C(=Nc2ccc(OC)cc2)S1 (centres undefined) | ? | 7% | ? | -17 | 4% | -1
COC(=O)c1ccccc1NC(=S)N(Cc1ccc2c(c1)OCO2)Cc1cc2ccc(C)cc2[nH]c1=O | ? | ? | 9.3µM* | -25 | 16% | 0
COc1ccc(C2C=C3CNS(=O)(=O)C3CC2OC(=O)c2cccc(C)c2)cc1 (centres undefined) | nt | nt | nt | -8 | nt | -6
COc1cc([N+](=O)[O-])ccc1NC(=O)NCCCN1CCCC1=O | 12% | ? | 70% | -8 | -1% | 4
C=CCn1c2ccccc2c2nnc(SCN3C(=O)c4ccccc4C3=O)nc21 | -35% | 19% | 1% | -14 | -18% | 8
CC(=O)c1cn(N2CCCCC2)c(=O)[nH]c1=O | 33% | 0% | 19% | -5 | 1% | -5
CSCc1ccc(C(=O)NC(C)c2ccc(-n3ccnc3)cc2)cc1 (centres undefined) | ? | 2% | -5% | 16 | -12% | 18*
CC(O)CNCc1ccccc1C(F)(F)F (centres undefined) | 2% | 10% | 3% | 21 | -4% | 1
COc1ccccc1NC(=O)C1CCCN(S(=O)(=O)c2ccccc2)C1 (centres undefined) | ? | ? | 23% | -19 | -12% | -5
O=C(COC(=O)c1ccccc1SCC(=O)N1CCCC1)NCc1ccccc1 | 6% | -17% | ? | nt | 2% | nt
O=C(COC(=O)c1cccc(Cl)c1)Nc1cccc(S(=O)(=O)NC2=NCCC2)c1 | nt | 9% | nt | nt | -1% | nt
O=C(Nc1cc(Cl)ccc1N1CCOCC1)c1ccc(=O)[nH]c1 | nt | -6% | nt | nt | -23% | nt
O=C(O)c1cc2c(cc1NC(=O)c1ccccc1C(F)(F)F)OCCCO2 | 2% | -10% | -3% | 20 | -20% | -6
O=C(CCOc1ccccc1)Nc1ccnn1C1CCN(CCc2ccccc2)CC1 | 13µM* | ? | -21% | -8 | 18% | -7
COc1ccc(CCn2c(C)cc(C(=O)CSc3nc(N)cc(=O)[nH]3)c2C)cc1 | 9.3µM* | 11µM* | ? | -16 | -3% | -2
CCN(C(=O)Cn1cnc2c1c(=O)n(C)c(=O)n2C)C1CCS(=O)(=O)C1 (centres undefined) | -29% | 5% | -16% | nt | -6% | nt
CCc1nccn1S(=O)(=O)c1ccc(Br)cc1Br | 0.93µM* | 9% | 24% | 12 | -1% | 9
O=C(Cn1c(C(=O)N2CCN(C3CCCCC3)CC2)cc2sccc21)c1ccccc1 | -11% | -23% | ? | -18 | -19% | -2
O=C(Nc1ccc(C(=O)NC2CCCCC2)cc1)c1cncc(Br)c1 | -20% | -19% | -17% | -13 | -3% | 0
COc1ccc(C(=O)N/C(=C\c2cccc3ccccc23)C(=O)N2CCN(C)CC2)cc1OC | 9% | 7% | 5% | 13 | -6% | 1
CN1C(=O)c2ccc(S(=O)(=O)c3ccc(C(=O)O)cc3)cc2C1=O | 30% | 15% | 17% | -1 | 5% | 11
COc1cc(-c2nnc(SCC(=O)NC3CCS(=O)(=O)C3)o2)cc(OC)c1OC (centres undefined) | 10% | 11% | 11% | -3 | 5% | 0
COc1ccccc1C(c1nnnn1C(C)(C)C)N1CCCCCC1 (centres undefined) | nt | 1% | 8.3µM* | -5 | 0% | 2
Cc1occc1C(=O)N/N=C/c1ccccn1 | 31% | 0% | ? | 75* | 123% | 38*
SMILES | Pf growth 96h | HCV inhibitor | Pf growth 48h | Shiga toxin inh | AMA1 RON2 block | CHX counter
C=CCN=C1N[C@@H](c2cccc(C(F)(F)F)c2)C(C(=O)OC)=C(C)N1CC | 3.3µM* | -28% | 10µM*! | 13 | 6% | -3
CCCCn1nc(C(=O)N2CCN(S(=O)(=O)c3ccccc3)CC2)c2ccccc2c1=O | ? | ? | ? | nt | -5% | nt
NC(N)=N/N=C/c1ccc(OS(=O)(=O)c2ccccc2)cc1 | -14% | ? | 2.1µM* | 29 | -3% | 2
O=C(Cc1c(F)cccc1Cl)NNC(=O)Nc1ccc2c(c1)OCO2 | -25% | -4% | -10% | -7 | 49% | -4
CC1CN(C(=S)Nc2ccc(Br)cc2)CC(C)O1 (centres undefined) | ? | 1% | -8% | -5 | 5% | -3
Oc1ccc(Cl)cc1-c1cc(-c2cccc(Br)c2)n[nH]1 | nt | 11µM* | 2.9µM* | 79* | 73% | 42*
O=C(CSc1nnc(-c2cccnc2)o1)N1CCCCC1 | 3% | 10% | 40% | 32 | 16% | 5
N#CC1=C(N)Oc2cc(N)ccc2C1c1ccc(F)cc1F (centres undefined) | 5.9µM* | ? | 1% | -2 | -7% | -2
O=C(CNC(=S)NC(=O)C1CCCCC1)c1ccccc1 | 49% | 4% | 188% | 114* | 4% | 75*
O=C1c2ccccc2C(=O)c2c1cccc2N1CCOCC1 | 103% | 22µM* | 15% | 79* | ? | 27*
O=C(N/N=C/c1ccco1)c1cc(-c2cccc3ccccc23)n[nH]1 | 34% | 0% | -21% | 58* | 48% | 26*
C=CCn1cccc(C(=O)Nc2ccc(OC)cc2)c1=O | ? | 20% | 173% | 62* | 1% | 48*
COc1ccc(OC)c(-n2c(-c3cccc(O)c3)n[nH]c2=S)c1 | -5% | 13% | 0.74µM* | -10 | 28% | 0
CCn1c(=N)n(CC(=O)C(C)(C)C)c2ccccc21 | 9.3µM* | 6% | nt | -14 | 0% | 0
CC(C)CC(=O)N1CCN(c2ccc(NC(=O)c3ccco3)cc2)CC1 | 9.3µM* | nt | ? | 2 | -3% | -1
